The structures appear in SMILES notation. The whole screen tested about 2,000 compounds, of which about 110 (5.5%) showed an effect of 50% or more. This excerpt belongs to a sample that is enriched for strong results.

In this assay the target is Genome polyprotein (dengue virus type 2) (UniProt P29990).
[1] abbreviates: Thailand/16681/1984, Concentration 25.0 uM, Number of replicates 1.0.

One may read the inhibition as the relative decrease from the control value, in per cent. Turning to `CC(C)(C)OC(=O)N[C@H](C(=O)Nc1cccc(CN)c1)c1ccc(OCc2ccccc2)cc1`, the inhibition (Thailand/16681/1984, Concentration 49.5 uM, Number of replicates 2.0, Standard deviation 1.7551947166429631 %) is -1.9%; the inhibition (Thailand/16681/1984, Concentration 99.01 uM, Number of replicates 2.0, Standard deviation 0.05489981052071439 %) was determined as 3.23%; the inhibition (Thailand/16681/1984, Concentration 198.0 uM, Number of replicates 2.0, Standard deviation 0.6374768156986698 %) worked out at 15%.
For `CCCC[C@H](NC(=O)OC(C)(C)C)C(=O)N[C@H](C(=O)NCc1ccc(C(N)=O)cc1)c1ccc(OCc2ccccc2)cc1`, the inhibition is -3.24% (Thailand/16681/1984, Concentration 49.5 uM, Number of replicates 2.0, Standard deviation 0.5441055304446053 %); 12.6% (Thailand/16681/1984, Concentration 99.01 uM, Number of replicates 2.0, Standard deviation 1.2410372194636528 %); 97.6% (Thailand/16681/1984, Concentration 198.0 uM, Number of replicates 2.0, Standard deviation 0.08996362825826161 %).
With `CCCC[C@@H](NC(=O)OC(C)(C)C)C(=O)N[C@@H](C(=O)NCc1ccc(CN)cc1)c1ccc(OCc2ccccc2)cc1`, the inhibition (Thailand/16681/1984, Concentration 49.5 uM, Number of replicates 2.0, Standard deviation 1.8529777654117539 %) worked out at 94%; the inhibition (Thailand/16681/1984, Concentration 99.01 uM, Number of replicates 2.0, Standard deviation 0.005880328304239935 %) came to 100%; the inhibition (Thailand/16681/1984, Concentration 198.0 uM, Number of replicates 2.0, Standard deviation 0.014706215557209234 %) amounted to 99.9%.
For `CC(C)(C)OC(=O)N[C@H](C(=O)Nc1ccc(CN)cc1)c1ccc(OCc2ccccc2)cc1`, the inhibition reads like this: (Thailand/16681/1984, Concentration 49.5 uM, Number of replicates 2.0, Standard deviation 0.7638001086987946 %) -1.42%; (Thailand/16681/1984, Concentration 99.01 uM, Number of replicates 2.0, Standard deviation 0.5692523211680847 %) 0.423%; (Thailand/16681/1984, Concentration 198.0 uM, Number of replicates 2.0, Standard deviation 0.3400589812244498 %) 5.26%.
For `Cc1cnccc1NC(=O)c1ccc2c(c1)COCC2`, the inhibition by setting is: (Thailand/16681/1984, Concentration 49.5 uM, Number of replicates 2.0, Standard deviation 2.5121871293930202 %) -1.99%; (Thailand/16681/1984, Concentration 99.01 uM, Number of replicates 2.0, Standard deviation 1.8322256055090813 %) -1.68%; (Thailand/16681/1984, Concentration 198.0 uM, Number of replicates 2.0, Standard deviation 3.8354075529759903 %) -1.51%.
`NCc1cccc(NC(=O)C2(NC(=O)OCc3ccccc3)CC(F)(F)C2)c1`: the inhibition (Thailand/16681/1984, Concentration 49.5 uM, Number of replicates 2.0, Standard deviation 2.2677200349668407 %) was -2.94%; the inhibition (Thailand/16681/1984, Concentration 99.01 uM, Number of replicates 2.0, Standard deviation 0.8839411333719474 %) was -2.06%; the inhibition (Thailand/16681/1984, Concentration 198.0 uM, Number of replicates 2.0, Standard deviation 0.8051076448684426 %) is -2.25%.
Regarding `Cc1cc(CO)c2cccc(Cc3ccccc3NC(=O)CN3CCOCC3)c2n1`, the inhibition runs as follows: (Thailand/16681/1984, Concentration 49.95 uM, Number of replicates 2.0, Standard deviation 1.5612707024702146 %) -2%; (Thailand/16681/1984, Concentration 99.9 uM, Number of replicates 2.0, Standard deviation 0.4618038620708361 %) 3.39%.
On to `COc1cc(Cc2cnc(N)c(C(F)F)c2)nc(N2CCNCC2)n1`, for which the inhibition by setting is: (Thailand/16681/1984, Concentration 49.5 uM, Number of replicates 2.0, Standard deviation 0.44655669171298956 %) 1.19%; (Thailand/16681/1984, Concentration 99.01 uM, Number of replicates 2.0, Standard deviation 0.9500169394185984 %) 3.1%; (Thailand/16681/1984, Concentration 198.0 uM, Number of replicates 2.0, Standard deviation 0.4205436146652173 %) 6.14%.
As to `CCCOc1ccc([C@H](C)NC(=O)C2CCN(c3ccc(C=O)cc3)CC2)cc1`, the inhibition under setting [1] worked out at 7.26%.
Same read-out and setting: in the case of `COc1ccc(C[C@H]2c3cc(OC)c(OC)cc3CCN2C(=O)C2CCN(c3ccc(C=O)cc3)CC2)cc1OC` it was 15.8%.
As to `CCn1c(=O)c(N2CC[C@@H](CO)C2)nc2ccccc21`, the inhibition was found to be 16.3% (Thailand/16681/1984, Concentration 49.5 uM, Number of replicates 2.0, Standard deviation 0.8446781408235627 %); 33.2% (Thailand/16681/1984, Concentration 99.01 uM, Number of replicates 2.0, Standard deviation 1.6946189057395897 %); 53.9% (Thailand/16681/1984, Concentration 198.0 uM, Number of replicates 2.0, Standard deviation 1.3775046688444705 %).
For the compound `CCn1ccnc(N2CC[C@@H](CO)C2)c1=O`, the inhibition is, setting by setting: (Thailand/16681/1984, Concentration 49.5 uM, Number of replicates 2.0, Standard deviation 0.40547257598729775 %) 8.04%; (Thailand/16681/1984, Concentration 99.01 uM, Number of replicates 2.0, Standard deviation 0.38043701079703857 %) 15.5%; (Thailand/16681/1984, Concentration 198.0 uM, Number of replicates 2.0, Standard deviation 0.16218916526483432 %) 28.5%.
Take `O=c1c(N2CC[C@H](CO)C2)nccn1C1CC1`: the inhibition (Thailand/16681/1984, Concentration 49.5 uM, Number of replicates 2.0, Standard deviation 2.4482264734756005 %) was 8.46%; the inhibition (Thailand/16681/1984, Concentration 99.01 uM, Number of replicates 2.0, Standard deviation 2.8900822321462307 %) was 18%; the inhibition (Thailand/16681/1984, Concentration 198.0 uM, Number of replicates 2.0, Standard deviation 2.1394185374850085 %) amounted to 33.2%.
As for `C[C@H](NC(=O)C1CCN(c2ccc(C=O)cc2)CC1)C12CC3CC(CC(C3)C1)C2`, the inhibition under setting [1] came out at 15%.
On the same count and under the same terms, to `CN(C(=O)C1CCN(c2ccc(C=O)cc2)CC1)[C@H]1CCN(Cc2ccccc2)C1` belongs 13.8%.
For `Cc1nnc([C@H](C)n2cc(C3CCNCC3)c(C)n2)o1`, the inhibition (Thailand/16681/1984, Concentration 49.5 uM, Number of replicates 2.0, Standard deviation 23.401160981224884 %) worked out at 6.09%; the inhibition (Thailand/16681/1984, Concentration 99.01 uM, Number of replicates 2.0, Standard deviation 17.471832455878243 %) came out at 11.7%; the inhibition (Thailand/16681/1984, Concentration 198.0 uM, Number of replicates 2.0, Standard deviation 4.4669335919131345 %) was -3.53%.
On to `Cc1cc(CO)c2cccc(Cc3ccccc3C(=O)Nc3ccc(C(=O)O)o3)c2n1`, for which the inhibition turned out to be 16.8% (Thailand/16681/1984, Concentration 49.95 uM, Number of replicates 2.0, Standard deviation 1.5990008562851066 %) and 34.4% (Thailand/16681/1984, Concentration 99.9 uM, Number of replicates 2.0, Standard deviation 2.1056511568076566 %).
For the compound `Cc1cc(CO)c2cccc(Cc3cccc(C(=O)N[C@@H](C)C(N)=O)c3)c2n1`, the inhibition runs as follows: (Thailand/16681/1984, Concentration 49.95 uM, Number of replicates 2.0, Standard deviation 0.7962665847500093 %) 6.57%; (Thailand/16681/1984, Concentration 99.9 uM, Number of replicates 2.0, Standard deviation 0.21200201975767785 %) 24.1%.
For the compound `Cc1cc(CO)c2cccc(Nc3ccc(C(=O)O)o3)c2n1`, the inhibition was 10.8% (Thailand/16681/1984, Concentration 49.95 uM, Number of replicates 2.0, Standard deviation 2.0261345521834873 %) and 14% (Thailand/16681/1984, Concentration 99.9 uM, Number of replicates 2.0, Standard deviation 1.7612979174821286 %).

Values taken from ChEMBL document CHEMBL5606460, “ASAP - DENV-2 NS2B-NS3 protease fluorescence single point” (2024).
